TEAD-YAP inh – TEAD-YAP interaction inhibition, primary screen, TEAD-YAP interaction inhibitor project, luminescence, HEK-TIYL cells; TEAD-Gal4/YAP UAS-luciferase luminescence; inhibition, % at 9.12 µM; hit rate 1.4% among 640,000; in the data active = inhibition above about 32%
FBW7 activator – FBW7 E3 ligase activators, primary screen, biochemical, AlphaScreen, human. AlphaScreen FBW7–phospho-cyclin E peptide binding, activator screen. normalized activity (activation), % at 26.1 µM. hit rate 0.13% among 650,000; in the data active = normalized activity above about 1.9%;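 note: purified mutant Fbw7 with reduced substrate affinity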
GPR151 ag – activators of human GPR151, primary screen, cell-based, PathHunter beta-arrestin, luminescence; G-protein coupled receptor 151 (Homo sapiens), Q8TDV0; PathHunter beta-arrestin GPR151 cells; activation, % at 11.2 µM; hit rate 1% among 650,000; in the data active = activation above about 4.9%
Target sequence (Q8TDV0 whole entry, looked up): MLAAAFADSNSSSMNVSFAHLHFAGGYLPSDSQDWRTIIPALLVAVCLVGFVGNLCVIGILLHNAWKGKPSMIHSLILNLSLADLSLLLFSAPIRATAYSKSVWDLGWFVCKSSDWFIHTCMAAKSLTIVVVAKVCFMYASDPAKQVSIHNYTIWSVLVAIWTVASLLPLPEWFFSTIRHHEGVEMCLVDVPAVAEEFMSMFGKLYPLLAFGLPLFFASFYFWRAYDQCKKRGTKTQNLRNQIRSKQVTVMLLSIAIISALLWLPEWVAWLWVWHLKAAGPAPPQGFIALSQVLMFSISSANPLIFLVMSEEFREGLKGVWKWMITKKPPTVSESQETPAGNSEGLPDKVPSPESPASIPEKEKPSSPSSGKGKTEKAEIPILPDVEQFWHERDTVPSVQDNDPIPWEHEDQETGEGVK
MITF inh – MITF inhibitors, primary screen, biochemical, AlphaScreen, human; AID 1259374, 2018; AlphaScreen MITF homodimerization, bead proximity signal; inhibition, % at 2.6 µM; Microphthalmia-associated transcription factor (Homo sapiens), O75030; hit rate 0.91% among 650,000; in the data active = inhibition above about 50%
A number is an active result. Compounds with a hit are over-represented: about 3.5% of the library has one in this group of screens.

O=C(O)CCC/C=C\C[C@H]1[C@@H](/C=C/[C@@H](O)CCc2ccccc2)[C@H](O)C[C@H]1O was read as GPR151 ag inactive and MITF inh inactive.
For O=C1CCCN2N=C(SC(c3ccccc3)c3ccccc3)SC2=N1 the results were TEAD-YAP inh inactive, FBW7 activator inactive, GPR151 ag inactive and MITF inh inactive.
`CC(=O)c1ccc(NC2=C(Cl)C(=O)c3ccccc3C2=O)cc1` gave TEAD-YAP inh 49, FBW7 activator inactive, GPR151 ag inactive and MITF inh inactive.
`O=C1CCCN1CCCNc1nc(Nc2ccccn2)nc2c1ncn2-c1ccsc1` gave TEAD-YAP inh 53, FBW7 activator inactive, GPR151 ag inactive and MITF inh inactive.
For c1ccc(CN2CCC(Nc3nc(N4CCOCC4)nc4c3ncn4-c3ccsc3)CC2)cc1 the results were TEAD-YAP inh 44.5, FBW7 activator inactive, GPR151 ag inactive and MITF inh inactive.
For COc1cccc(/C=N/Nc2nnc3c(n2)[nH]c2ccccc23)c1 the results were TEAD-YAP inh inactive, FBW7 activator inactive, GPR151 ag inactive and MITF inh inactive.
CC(=O)NCC1(c2ccccc2)SC(NC(C)=O)=NN1C(C)=O (centres undefined) was read as TEAD-YAP inh 60.2, FBW7 activator inactive, GPR151 ag inactive and MITF inh inactive.
CCCc1ccc(C(=O)Oc2ccc(-c3ccc(CCC)cn3)cc2)cc1 was read as TEAD-YAP inh inactive, FBW7 activator inactive, GPR151 ag inactive and MITF inh inactive.
For O=C(Nc1ccc(O)cc1)c1sc2ccccc2c1Cl the results were TEAD-YAP inh 87, FBW7 activator inactive, GPR151 ag inactive and MITF inh inactive.
Screening Cc1cc(C)c(NC(=O)Cn2cnc3ccccc32)c(C)c1 returned TEAD-YAP inh 42, FBW7 activator inactive, GPR151 ag inactive and MITF inh inactive.
Screening CS(=O)(=O)N1CCN(C(=S)NCc2ccc(F)cc2)CC1 returned TEAD-YAP inh inactive, FBW7 activator inactive, GPR151 ag inactive and MITF inh inactive.
Screening O=C1C(N2CCCCC2)=C(N2CCOCC2)C(=O)c2ccccc21 returned TEAD-YAP inh inactive, FBW7 activator inactive, GPR151 ag inactive and MITF inh inactive.
For COc1ccc(-c2cc(C(=O)Nc3cccc(O)c3)no2)cc1 the results were TEAD-YAP inh 90, FBW7 activator inactive, GPR151 ag inactive and MITF inh inactive.
Screening Cc1cc(NC(=O)Nc2cccs2)ccc1Br returned TEAD-YAP inh inactive, FBW7 activator inactive, GPR151 ag inactive and MITF inh inactive.
For Cc1ccc(S(=O)(=O)n2cnc3cc(C)c(C)cc32)cc1 the results were TEAD-YAP inh inactive, FBW7 activator inactive, GPR151 ag inactive and MITF inh inactive.
CC(CCN1CCC[C@@H]2CN(S(=O)(=O)C(C)C)CC[C@H]21)c1ccccc1 (some centres undefined) was read as TEAD-YAP inh inactive, FBW7 activator inactive, GPR151 ag inactive and MITF inh inactive.
CC(=O)c1ccc2c(c1)[nH]c1cc(C(C)=O)ccc12 was read as TEAD-YAP inh 46, FBW7 activator inactive, GPR151 ag inactive and MITF inh inactive.
Nc1ccc(Oc2cccc(-c3ccc(N)cc3)c2)cc1 was read as TEAD-YAP inh 46, FBW7 activator inactive, GPR151 ag inactive and MITF inh inactive.
Screening CCc1ccc2oc(-c3cc(NC(=O)c4cccc(C)c4)ccc3O)nc2c1 returned TEAD-YAP inh inactive, FBW7 activator inactive, GPR151 ag inactive and MITF inh inactive.
`CC[n+]1c(/C=C2\C=Cc3cc(C)ccc3N2C)sc(C)c1C` gave TEAD-YAP inh 61, FBW7 activator inactive, GPR151 ag inactive and MITF inh inactive.
CCOC(=O)c1cnc2ccc(OCC)cc2c1NCCO was read as TEAD-YAP inh inactive, FBW7 activator inactive, GPR151 ag inactive and MITF inh inactive.
O=C(/C=C\Nc1ccccn1)c1ccccc1 was read as TEAD-YAP inh 41.3, FBW7 activator inactive, GPR151 ag inactive and MITF inh inactive.
`O=C1NC(=Nc2ccc(F)cc2)S/C1=C\c1ccco1` gave TEAD-YAP inh inactive, FBW7 activator inactive, GPR151 ag inactive and MITF inh inactive.
Screening Cn1nnc2c(N3CCN(S(=O)(=O)c4ccccc4Cl)CC3)ncnc21 returned TEAD-YAP inh 38, FBW7 activator inactive, GPR151 ag inactive and MITF inh inactive.
`COc1ccc(NC(=O)C(=O)NCc2ccc3c(c2)OCO3)cc1OC` gave TEAD-YAP inh inactive, FBW7 activator inactive, GPR151 ag inactive and MITF inh inactive.
Screening Nc1ccc(-c2ccc(-c3ccc(N)cc3)cc2)cc1 returned TEAD-YAP inh 74.0, FBW7 activator 43.1, GPR151 ag inactive and MITF inh inactive.
Screening CCOc1ccc2nc(N3CCC(C(=O)Nc4cccc(C(C)=O)c4)CC3)sc2c1 returned TEAD-YAP inh 68.6, FBW7 activator inactive, GPR151 ag inactive and MITF inh inactive.
For CCOC(=O)C1=C(C)NC2=C(C(=O)CC(C)(C)C2)C1c1cccc(OC)c1OC (centres undefined) the results were TEAD-YAP inh inactive, FBW7 activator inactive, GPR151 ag inactive and MITF inh inactive.
Nc1nonc1N=NN(CC(=O)Nc1c(Cl)cccc1Cl)c1nonc1N was read as TEAD-YAP inh inactive, FBW7 activator inactive, GPR151 ag inactive and MITF inh inactive.
Screening CC(=O)c1cccc(NC(=O)Nc2ccc(Br)cc2F)c1 returned TEAD-YAP inh inactive, FBW7 activator inactive, GPR151 ag inactive and MITF inh inactive.
CCN(CC)C(=O)c1cc(-c2ccc(Cl)cc2Cl)on1 was read as TEAD-YAP inh inactive, FBW7 activator inactive, GPR151 ag inactive and MITF inh inactive.
`CCOc1cccc(C2NC(C)(C(=O)O)C3C(=O)N(c4ccccc4OC)C(=O)C23)c1O` (centres undefined) gave TEAD-YAP inh inactive, FBW7 activator inactive, GPR151 ag inactive and MITF inh inactive.
For O=C(O)CSCC(=O)Nc1ccc(N2CCOCC2)cc1 the results were TEAD-YAP inh inactive, FBW7 activator inactive, GPR151 ag inactive and MITF inh inactive.
For COc1cccc(CCNC(=O)C2CC23CCN(C(=O)Cc2ccsc2)CC3)c1 (centres undefined) the results were TEAD-YAP inh inactive, FBW7 activator inactive, GPR151 ag inactive and MITF inh inactive.
CC(C)c1ccc(C2NN=C(c3ccccc3)S2)cc1 (centres undefined) was read as TEAD-YAP inh 70, FBW7 activator inactive, GPR151 ag inactive and MITF inh inactive.
Screening CC(Oc1ccccc1)C(=O)Nc1ccccc1Br (centres undefined) returned TEAD-YAP inh inactive, FBW7 activator inactive, GPR151 ag inactive and MITF inh inactive.

High-throughput results from PubChem.
